RORgamma inh: qHTS for inhibitors of ROR gamma transcriptional activity; Nuclear receptor ROR-gamma (Mus musculus), P51450; Drosophila S2 Gal4-RORgamma UAS-luciferase reporter, 20 h; Potency, µM (top dose mostly 53.6 µM), for inactives: at the highest dose activity change, negative = inhibition, usual class: inhibitors; 5.4% of 310,000 active; AID 2551, 2010; further: nearly all actives have a fitted effect of over 60% in size
Target sequence (P51450 whole entry, looked up, the tested form may be a part): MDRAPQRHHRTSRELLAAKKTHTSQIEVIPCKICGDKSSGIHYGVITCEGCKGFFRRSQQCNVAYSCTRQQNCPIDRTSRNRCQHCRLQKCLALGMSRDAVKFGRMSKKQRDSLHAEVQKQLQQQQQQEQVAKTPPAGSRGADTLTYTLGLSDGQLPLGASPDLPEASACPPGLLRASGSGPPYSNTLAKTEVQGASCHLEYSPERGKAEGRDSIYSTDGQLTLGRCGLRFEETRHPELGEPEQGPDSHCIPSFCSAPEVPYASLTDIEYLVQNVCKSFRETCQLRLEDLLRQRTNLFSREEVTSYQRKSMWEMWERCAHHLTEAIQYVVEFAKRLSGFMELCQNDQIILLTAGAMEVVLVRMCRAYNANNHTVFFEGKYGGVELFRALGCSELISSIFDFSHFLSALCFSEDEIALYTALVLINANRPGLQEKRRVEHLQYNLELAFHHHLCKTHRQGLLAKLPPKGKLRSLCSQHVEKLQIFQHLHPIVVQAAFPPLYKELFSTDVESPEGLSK
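Stable Schneider cell line, Gal4 DNA-binding domain fused to ROR gamma, UAS-luciferase. Cmpd 1 hr RT → CuSO4 700 uM final → 20 hr RT → luciferase reagent 10 min → luminescence.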
ELG1 repair inh: qHTS screen for small molecules that inhibit ELG1-dependent DNA repair in human embryonic kidney (HEK293T) cells expressing luciferase-tagged ELG1; HEK293T ELG1-luciferase reporter, luminescence, 16 h; DNA damage induced by 5-fluorouridine; Potency, µM (series often up to 46.1 µM), inactives show top-dose activity change, negative = inhibition, hits mostly inhibitors; 2.3% of 330,000 active; AID 504467, 2011; further: nearly all actives have a fitted effect of over 55% in size
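HEK293T cells expressing luciferase-tagged ELG1 (2,000/well) received 5-Fluorouridine plus compound or DMSO for 16 hr at 37 °C. Luciferase was read by ONE-Glo luminescence after 30 min at room temperature.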
VP16 counter: VP16 counterscreen qHTS for inhibitors of ROR gamma transcriptional activity. Drosophila S2 Gal4-VP16 UAS-luciferase, luminescence, 20 h. Potency, µM (series often up to 53.6 µM), for the others: at the top dose activity, negative = inhibition, most hits filed as inhibitors. 3.5% of 310,000 active;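 further: Gal4-VP16 expression switched on by copper sulfate through the metallothionein promoter; nearly all actives have a fitted effect of over 50% in size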
DT40 TDP1 no CPT: qHTS for Inhibitors of human tyrosyl-DNA phosphodiesterase 1 (TDP1): qHTS in cells in absence of CPT. DT40 Tdp1-/- hTDP1 cells, no CPT, ATP luminescence, 48 h. Potency, µM (highest dose often 46.2 µM), inactives show at the highest dose activity change, negative = growth inhibition, hits mostly inhibitors. 15% of 420,000 active. AID 686978, 2013; further: nearly all actives have a fitted effect of over 55% in size
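A cellular qHTS used chicken DT40 cells lacking endogenous Tdp1 but carrying stably transfected human TDP1. Compounds were applied without camptothecin, and cell growth kinetics were judged by ATP-dependent luminescence after ≥48 hr.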
DT40 TDP1 CPT: qHTS for Inhibitors of human tyrosyl-DNA phosphodiesterase 1 (TDP1): qHTS in cells in presence of CPT. 12% of 420,000 active. AID 686979, 2013. Potency, µM (titrated, usually from 46.2 µM), for the others: top-dose activity change, negative = growth inhibition, hits mostly inhibitors. chicken DT40 Tdp1-/-;hTDP1 cells + 20 nM CPT, ATP luminescence, 48 h; further: nearly all actives have a fitted effect of over 55% in size
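Chicken DT40 Tdp1-/- cells stably complemented with human TDP1 were seeded at 400 cells/well in medium containing 20 nM camptothecin, exposed to pin-transferred compounds, and grown at 37 °C for at least 48 hr. Viability was read as ATP luminescence.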
12-LOX inh: Primary qHTS assay for inhibitors of human arachidonate 12S-lipoxygenase (ALOX12): Round 2. Polyunsaturated fatty acid lipoxygenase ALOX12 (Homo sapiens), P18054. purified 12hLO, xylenol orange hydroperoxide absorbance. Potency, µM (highest dose often 108 µM), without a hit: at the top dose activity change, negative = inhibition, most hits filed as inhibitors. 1.1% of 580,000 active
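Purified human 12hLO (150 nM final) in 25 mM Hepes, 0.01% Triton X-100, pH 7.0 was preincubated 15 min at room temperature with compound. Then 40 uM arachidonic acid was added, 30 min. Hydroperoxide was read by Fe-XO absorbance ratio 573/405 nm.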
Active calls of the source: *; ? = inconclusive; . = not tested or not shown; [ ] = another dose, or the depositor's remark. Hits are enriched below; roughly 15% of the tested compounds scored in any of these assays. The call rests on the fitted dose curve; in most records, active means well fitted curve in the direction sought with a large enough effect; inconclusive means small, poorly fitted or top-dose-only effect, or another doubt; inactive means no such curve, though single readings can be large; an effect the other way counts as inactive or inconclusive. On the % scale 0 is the no-effect control and ±100 the full control effect; potency means the concentration at half of the fitted maximal effect.

SMILES	RORgamma inh	ELG1 repair inh	VP16 counter	DT40 TDP1 no CPT	DT40 TDP1 CPT	12-LOX inh
CSc1ccc(CCNC(=O)CCc2c(C)nc3cc(-c4ccccc4)nn3c2C)cc1	.	.	.	-24%	-23%	-7%
Cc1ccc(CNC(=O)c2ccc(N3CCCC3=O)cc2)cc1	10%	?	2%	-2%	-5%	-2%
CCn1cc(C(=O)NCc2ccccc2Cl)c(=O)c2cc(S(=O)(=O)N3CCCCCC3)ccc21	.	.	.	21µM*	?	0%
Cc1nn(-c2ccc([N+](=O)[O-])cc2)c2c1C(c1ccc(OC(F)F)cc1)N1C(=N2)C(=O)Nc2ccccc21 (stereo not drawn)	-4%	?	2%	4.6µM*	5.2µM*	-14%
COCCN1C(=O)[C@H]2CN(Cc3ccc(C)cc3C)C[C@H]2C1=O	.	.	.	.	.	8%
CCOC(=O)c1ccc(NC(=S)Nc2cccc(N)n2)cc1	5%	?	-2%	?	?	-14%
CCC(C)(C)C1CCc2[nH]nc(C(=O)NC3CCCCC3)c2C1 (stereo not drawn)	.	?	.	?	12µM*	8%
O=C(c1c(Cl)nc2sccn12)N1CCN(c2cccc(Cl)c2)CC1	?	?	5%	2.3µM*	2.3µM*	-83%
Cc1ccc(CN(Cc2ccco2)C(=O)COc2ccccc2C)cc1	.	.	.	16µM*	21µM*	-25%
CCc1ccc(CNC(C)(C)CO)cc1	.	.	.	.	.	-29%
CCOC(=O)C1=C(c2ccccc2)NC(SCC(=O)NC2CCCCC2)=C(C#N)C1c1ccco1 (stereo not drawn)	?	18µM*	-10%	2%	6%	1%
Cc1cc(C)cc(OCc2nc3ncc(Br)cc3[nH]2)c1	.	.	.	2.3µM*	2.3µM*	3%
Cc1cc(C)n(CCNC(=O)[C@H]2O[C@@H](n3ccc(N)nc3=O)[C@H](O)[C@@H]2O)n1	.	.	.	34%	9%	50µM*
O=C(COc1ccccc1[N+](=O)[O-])OCCCOC(=O)COc1ccccc1[N+](=O)[O-]	7%	-2%	-11%	-10%	4%	-2%
COc1ccc(Oc2c(C)oc3cc(OS(C)(=O)=O)ccc3c2=O)cc1	.	.	.	.	.	-21%
COc1ccc2c(c1)OCC(Cc1ccc(OC)c(O)c1)C2=O (stereo not drawn)	?	.	2%	0.58µM*	0.73µM*	.
CC(C)CC(NC(N)=O)C(=O)NCc1ccc(C(F)(F)F)cc1 (stereo not drawn)	.	.	.	.	.	-4%
CCOC(=O)C(=CNc1cc(C)ccc1C)C(=O)OCC	-23%	?	-2%	16µM*	?	-8%
COc1ccc(C2c3ccc(O)cc3Oc3ncn(CCN4CCOCC4)c(=N)c32)cc1OC (stereo not drawn)	2%	-17%	-9%	-12%	-25%	3%
Fc1cccc(-n2c(SCc3nc4ccccc4o3)nnc2N2CCOCC2)c1	.	.	.	.	.	-2%
COc1ccc(Cl)cc1/C=C1/C(=O)ON=C1C	11%	9%	-18%	?	?	32µM*
COc1ccc(-c2nc3c4ccccc4ccn3c2Cc2cccc(Cl)c2)cc1OC	.	.	.	?	?	-19%
O=C(Nc1ccc2oc(C3CC3)nc2c1)c1ccc(=O)[nH]c1	.	.	.	.	.	1%

Bioassay records from PubChem.
